In PubChem BioAssay (NCATS):
Records with an inconclusive call do not appear. Where a call stands in place of a potency, no number is given. Unmarked numbers belong to inactive results. Calls of active or inactive are those of the source. Calls follow the shape of the dose curve; as a rule, active = well fitted curve in the direction sought with a large enough effect; inconclusive = small, poorly fitted or top-dose-only effect, or another doubt; inactive = no such curve, though single readings can be large; an effect the other way counts as inactive or inconclusive.

Legend:
[1] = molecular target: Cellular tumor antigen p53 (Homo sapiens) (UniProt P04637); assay: Primary qHTS for small molecule compounds that upregulate eGFP-tagged delta133p53alpha (in N-terminal) cells. (AID 2060322); conditions: NCI-H358 eGFP-delta133p53alpha fluorescence, 24 h; activation: active compounds read high; also: nearly all actives have a fitted effect of over 75% in size; also: potency is read from the fitted curve at half-maximal effect;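 as to activation: cells pre-induced with doxycycline then dosed without doxycycline; series mostly up to about 56 µM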
How it was run: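 NCI-H358 cells pre-induced 24 h with 10 ng/ml doxycycline for eGFP-delta133p53alpha, plated dox-free and exposed 24 h at 37C to titrated compounds. Fixed, Hoechst-stained; gated GFP peak intensity by laser scanning cytometry, normalized to DMSO (0%) and 57.5 uM 5-azacytidine (100%).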

[2] = molecular target: Aldehyde dehydrogenase, mitochondrial (Homo sapiens) (UniProt P05091); assay: qHTS for Inhibitors of the Aldehyde Dehydrogenase Family (ALDH2) Primary screen (AID 2061308); also: nearly all actives have a fitted effect of over 55% in size
[3] = molecular target: Retinaldehyde dehydrogenase 3 (Homo sapiens) (UniProt P47895); assay: qHTS for Inhibitors of the Aldehyde Dehydrogenase Family (ALDH1A3) Primary screen (AID 2061315)

Cellular tumor antigen p53 (Homo sapiens), sequence (P04637 whole entry, looked up): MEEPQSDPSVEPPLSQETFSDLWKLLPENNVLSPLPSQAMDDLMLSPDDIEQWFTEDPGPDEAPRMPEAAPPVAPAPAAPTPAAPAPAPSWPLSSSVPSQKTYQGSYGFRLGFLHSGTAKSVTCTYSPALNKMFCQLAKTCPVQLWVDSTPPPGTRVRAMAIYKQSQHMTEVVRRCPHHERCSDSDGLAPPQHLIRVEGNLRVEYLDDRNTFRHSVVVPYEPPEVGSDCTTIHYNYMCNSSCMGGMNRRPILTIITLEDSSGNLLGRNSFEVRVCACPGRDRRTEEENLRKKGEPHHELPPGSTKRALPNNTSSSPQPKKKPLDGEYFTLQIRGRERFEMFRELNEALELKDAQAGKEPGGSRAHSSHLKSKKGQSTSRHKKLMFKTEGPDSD

Compound	activation [1] [%]	Potency [2]	Potency [3]	Potency [1]	activity change, negative = inhibition [2]	activity change, negative = inhibition [3]
C=C(C)[C@@H]1CC[C@]2(C)CC[C@]3(C)C(CCC4[C@@]5(C)CC[C@H](O)C(C)(C)C5CC[C@]43C)C12 (stereo not given in full)	-19.6	inactive	inactive	–	–	–
COc1cc(F)c(C(C)C)cc1-c1ccc(C(F)(F)F)cc1CN1C(=O)OC(c2cc(C(F)(F)F)cc(C(F)(F)F)c2)C1C (stereo not given)	-6.68	inactive	inactive	–	–	–
C[C@@H](Oc1cc(-n2cnc3ccc(OC4CCN(C)CC4)cc32)sc1C(N)=O)c1ccccc1C(F)(F)F	–	inactive	inactive	4.78 µM (active)	–	–
CC(C)(O)C1=CCC23COC(C2)C(O)(C(=O)O)CCC13 (stereo not given)	-6.87	inactive	inactive	–	–	–
C/C=C/C=C/C=C/C(=O)O[C@@H]1[C@@H](OC)C2=C(C(=O)N(C(CCC(=O)O)C(=O)O)C2)[C@@]2(C)CCCC(C)(C)[C@H]12 (stereo not given in full)	-27.5	inactive	inactive	–	–	–
C[C@]1(O)CC[C@@H]2C(C(=O)O)=CO[C@@H](O[C@@H]3O[C@H](COC(=O)/C=C/c4ccc(O)c(O)c4)[C@@H](O)[C@H](O)[C@H]3O)[C@@H]21	0	inactive	inactive	–	–	–
COC(=O)CC(O)CC(O)/C=C/c1c(C)ccc2c1C(O)CC(C)C2 (stereo not given)	-14.5	inactive	inactive	–	–	–
COc1ccc(C2(O)CCC(N3CC[C@@H](NC(=O)CNC(=O)c4cccc(C(F)(F)F)c4)C3)CC2)cn1 (stereo not given in full)	19.6	inactive	inactive	–	–	–
CC(=O)OC(CSC1CCC(=O)OC(C)CCC(=O)C1)C(=O)O (stereo not given)	-6.87	inactive	inactive	–	–	–
CCCC(=O)NCCc1csc(-c2ccc(Cl)cc2)n1	1	inactive	inactive	–	–	–
CCC(NC(=O)CC(NC(=O)C(CO)NC(=O)C(CC)NC(=O)c1ccc[nH]1)c1ccccc1)C(=O)O (stereo not given)	23.7	inactive	inactive	–	–	–
Cc1cn2cc(C(=O)N(C)CCO)cc(NC3CCOc4cccc(C)c43)c2n1 (stereo not given)	-10.3	inactive	inactive	–	–	–
Nc1nc2c(nc(Sc3ccc(Cl)cc3)n2[C@@H]2O[C@@H]3COP(=O)(O)O[C@H]3[C@H]2O)c(=O)[nH]1	1	inactive	inactive	–	–	–
CC[C@H]1OC(=O)[C@H](C)[C@@H](OC2C[C@@](C)(OC)[C@@H](O)[C@H](C)O2)[C@H](C)[C@@H](OC2O[C@H](C)C[C@H](NC)[C@H]2O)[C@](C)(O)C[C@@H](C)CN(C)[C@H](C)[C@@H](O)[C@]1(C)O (stereo not given in full)	4.33	inactive	inactive	–	–	–
CC(=O)OC[C@]12[C@H](OC(C)=O)C(=O)[C@@H]3[C@@H](O)[C@@]14O[C@@]3(C)COC(=O)c1cccnc1[C@@H](C)[C@H](C)C(=O)O[C@@H]([C@H](O)[C@@H]2OC(C)=O)[C@]4(C)O	-8.04	inactive	inactive	–	–	–
COC(=O)C1=C[C@@H](O)[C@@H](O)[C@H](O[C@@H]2O[C@H](CO)[C@@H](O)[C@H](O)[C@H]2OC(=O)/C=C/c2ccccc2)C1	-26	inactive	inactive	–	–	–
COC(=O)c1cc(CN2CCN(C(=N)N)CC2)cc(C(=O)N2CCN(C(=O)c3ccc(C(=N)N)cc3)CC2)c1	1	inactive	inactive	–	–	–
FC(F)(F)c1cc(-c2ncn(/C=C\c3nnco3)n2)cc(C(F)(F)F)c1	7.67	inactive	inactive	–	–	–
CC1(C)C[C@@H]2[C@H](C1)[C@@]1(C)C[C@]13C(O)OC[C@]3(O)[C@H]2O (stereo not given in full)	6.25	inactive	inactive	–	–	–
COc1c(C)c(OCC=C(C)C)cc2c1COC2=O	-0.763	inactive	inactive	–	–	–
C=C1CO[C@@]2(O[C@H]3CC4C5CC=C6C[C@@H](O)C[C@@H](O[C@@H]7OC[C@H](O)[C@H](O[C@@H]8OC[C@@H](O)[C@H](O)[C@H]8O)[C@H]7O[C@@H]7O[C@@H](C)[C@H](OC(C)=O)[C@@H](OC(C)=O)[C@H]7OC(C)=O)[C@]6(C)C5CC[C@]4(C)[C@@H]3[C@@H]2C)[C@@H](O)[C@H]1OC1OC(C)C(O)C(O)C1O (stereo not given in full)	-6.87	–	–	–	8.25% [at 11.2 µM]	-6.16% [at 11.2 µM]
CN(CC1COCCO1)S(=O)(=O)Nc1ccc2ccc3ncc(-c4cnn(C)c4)cc3c(=O)c2c1 (stereo not given)	0.893	inactive	inactive	–	–	–
CC1=CC(=O)OC(C)(CC(C)(O)C(=O)O)C1 (stereo not given)	-15.3	inactive	inactive	–	–	–
C[C@@H]1C[C@H]2[C@@H]3CCC4=CC(=O)C=C[C@]4(C)[C@@]3(F)[C@@H](O)C[C@]2(C)[C@@]1(O)C(=O)COP(=O)(O)O	-5.67	inactive	inactive	–	–	–
C=C1CC/C=C(/CO)C(=O)C[C@@H]2[C@@H]1CC2(C)C	7.14	inactive	inactive	–	–	–

Compound	activation [1] [%]	Potency [2]	Potency [3]	Potency [1]	activity change, negative = inhibition [2]	activity change, negative = inhibition [3]
C=C1CC23CC1CCC2C12OC(=O)C(C)(C(O)CC1O)C2C3C(=O)O (stereo not given)	-7.14	inactive	inactive	–	–	–
COCCN(C)Cc1ccc2nc3sc(C(=O)N(C)C4CCCCC4)cn3c2c1	15.7	inactive	inactive	–	–	–
CC(=O)OC1CC(C)C2(CCC3(CC(=O)OC3O)O2)C2(C)CCCC(C)(C)C12 (stereo not given)	22.3	inactive	inactive	–	–	–
O=C(C[C@@H]1C(C(=O)O)=CO[C@@H](O[C@@H]2O[C@H](CO)[C@@H](O)[C@H](O)[C@H]2O)/C1=C\CO)OCCc1ccc(O)c(O)c1	-14.3	inactive	inactive	–	–	–
COc1cc(O)cc(/C=C/c2cccc(O)c2)c1	-8.93	inactive	inactive	–	–	–
Nc1nc(O)c(C2=C3C(=Nc4ccccc43)C(=O)NCC2)[nH]1	-1.79	inactive	inactive	–	–	–
C/C(=C\CCC(C)CCO)C(=O)OC1(C)CCC2C(C(=O)O)=COC(OC3OC(CO)C(O)C(O)C3O)C21 (stereo not given)	4.58	inactive	inactive	–	–	–
C/C=C(\C)C(=O)O[C@H]1C[C@](C)(O)[C@H]2CC=C(C)[C@H]2[C@@H]2OC(=O)[C@H](C)[C@H]21	-15.2	inactive	inactive	–	–	–
CO[C@H]1O[C@@H]2O[C@@]3(C)CCC4[C@H](C)CCC([C@H]1C)[C@]42OO3 (stereo not given in full)	11.7	inactive	inactive	–	–	–
CC(C)=C1C[C@@]2(C)C(=CC1=O)CC[C@@H](O)[C@@H]2C	4.58	inactive	inactive	–	–	–
CC(C)=CCC[C@](C)(O[C@@H]1O[C@H](CO[C@@H]2O[C@H](CO)[C@@H](O)[C@H](O)[C@H]2O)[C@@H](O)[C@H](O)[C@H]1O)C1CC[C@]2(C)[C@@H]1[C@H](O)CC1[C@@]3(C)CC[C@H](O[C@@H]4O[C@H](CO)[C@@H](O)[C@H](O)[C@H]4O[C@@H]4O[C@H](CO)[C@@H](O)[C@H](O)[C@H]4O)C(C)(C)[C@@H]3CC[C@]12C (stereo not given in full)	-6.25	inactive	inactive	–	–	–
CC(C)=CCC(O)/C(C)=C/CO[C@@H]1O[C@H](CO)[C@@H](O)[C@H](O)[C@H]1O (stereo not given in full)	-15.2	inactive	inactive	–	–	–
O=C(O)Cc1cc(I)c(Oc2ccc(O)c(I)c2)c(I)c1	2.39	inactive	inactive	–	–	–
C[C@@H]1O[C@@H](OC(=O)Cc2ccccc2)[C@H](O)[C@H](O)[C@H]1O	17	inactive	inactive	–	–	–
C=C(C)[C@@H](C)[C@H]1O[C@]23C[C@]4(CO2)C(CCC2[C@@]5(C)CC[C@H](O[C@@H]6OC[C@H](O)[C@H](O[C@@H]7O[C@H](CO)[C@@H](O)[C@H](O)[C@H]7O)[C@H]6O[C@@H]6O[C@@H](CO)[C@H](O)[C@H]6O)C(C)(C)C5CC[C@]24C)C3[C@@](C)(O)[C@@H]1OC(C)=O (stereo not given in full)	-7.63	inactive	inactive	–	–	–
CC(=O)O[C@@H](CO[C@@H]1O[C@H](CO)[C@H](O)[C@H](O)[C@H]1O)[C@]1(C)C=C2CC[C@@H]3C(C)(C)[C@@H](O)CC[C@@]3(C)[C@@H]2CC1	18.3	inactive	inactive	–	–	–
CCOc1cc(CNC2CCCC2)cc(Cl)c1OCc1ccc(Cl)cc1	–	inactive	inactive	21.3 µM (active)	–	–
CC(C)C1CCC(CO)=CC1/C=C(\CO)C(=O)OCC1(O)CCC(C(C)C)C2C=C(C(=O)O)COC(=O)C21 (stereo not given)	9.16	inactive	inactive	–	–	–
COc1cc(/C=C/CO)ccc1O[C@@H]1O[C@H](CO)[C@@H](O)[C@H](O)[C@H]1O	-6.25	inactive	inactive	–	–	–
C[C@H]1CC[C@@]2(OC1)O[C@H]1CC3C4CC=C5C[C@H](O)C[C@@H](O[C@@H]6O[C@@H](C)[C@H](O)[C@@H](O)[C@H]6O[C@@H]6O[C@@H](C)[C@H](O)[C@@H](O)[C@H]6O)[C@]5(C)C4CC[C@]3(C)[C@H]1[C@@H]2C (stereo not given in full)	-13.7	inactive	inactive	–	–	–
COc1cccc(OC)c1-c1ccc(C[C@H](NC(=O)c2c(Cl)cccc2Cl)C(=O)O)cc1	1.67	inactive	inactive	–	–	–
C=CC(C)(C)C12Nc3c(ccc4c3OC(C)(C)C=C4)C1(O)CC1C(=O)N3CCCC3C(=O)N12 (stereo not given)	-0.763	inactive	inactive	–	–	–
O=C(NCCCc1ccccc1)c1cccc(-c2cc(O)c3ncccc3c2)c1	7.67	inactive	inactive	–	–	–
COc1cc(CCc2ccccc2)c(C(=O)O)c2c1CC(C(C)(C)O)O2 (stereo not given)	-13	inactive	inactive	–	–	–
O=C(N[C@@H]1CCCc2c1cnn2-c1ccc(F)cc1F)c1ccccn1	12.3	inactive	inactive	–	–	–
